Some test systems named below: SR leukemia; RPMI-8226 leukemia; OVCAR-8 ovarian; OVCAR-5 ovarian; OVCAR-4 ovarian; SK-OV-3 ovarian; IGROV1 ovarian; HS 578T breast; NCI/ADR-RES ovarian; T-47D breast; BT-549 breast; MDA-MB-435 melanoma; SW-620 colon; MCF7 breast; HCT-116 colon; HCC-2998 colon; KM12 colon.
Common to all, as to test: NCI-60 one-dose screen, 48 h (100 = growth as untreated, 0 = no growth, -100 = all killed)
Conditions in all cases: 10 µM unless noted

The panel holds about 83,000 compounds, 20% with a hit somewhere; the sample as a whole holds those more often.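 Growth was measured after 48 h exposure to one concentration of compound in 96-well plates. Values under 10 count as active.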 A number with no mark means an inactive call. The source made the active and inactive calls.

On to `N#C/C(=C\c1ccc(-c2ccc(Cl)cc2Cl)o1)c1ccc(F)cc1`, for which the growth in the test on SR leukemia is 90.5%; with RPMI-8226 leukemia, 85%; with OVCAR-8 ovarian, 93.8%; in the test with OVCAR-5 ovarian it was 92.2%; in the test with OVCAR-4 ovarian it was 80.4%; in the test on SK-OV-3 ovarian it was 81.9%. In addition, the growth was 86.5% with IGROV1 ovarian; 89.9% in the test on HS 578T breast; 93.7% in the test with NCI/ADR-RES ovarian; 78.8% in the test with T-47D breast; 112% with BT-549 breast; 93.7% with MDA-MB-435 melanoma. Moreover, the growth in the test on SW-620 colon is 93.5%; in the test on MCF7 breast, 66.9%; in the test on HCT-116 colon, 88.1%; in the test on HCC-2998 colon, 105%; in the test with KM12 colon, 94.2%.

As to `CCOc1ccc(C(=O)Nc2ncc(Cc3ccc(F)cc3)s2)cc1`, the growth is 19.6% in the test on SR leukemia; 25.5% with RPMI-8226 leukemia; 22.1% in the test on OVCAR-8 ovarian; 34.1% with OVCAR-5 ovarian; 54.1% with OVCAR-4 ovarian; 36.2% in the test on SK-OV-3 ovarian. Moreover, the growth in the test on IGROV1 ovarian is 40%; with HS 578T breast, 1.23% (active); in the test with NCI/ADR-RES ovarian, 18.2%; in the test with T-47D breast it was 34.1%; in the test with BT-549 breast, 57.1%; in the test on MDA-MB-435 melanoma, -16.1% (active). The growth in the test on SW-620 colon was 26.1%; with MCF7 breast it was 19.1%; with HCT-116 colon it was 13.2%; in the test on HCC-2998 colon, 15.5%; in the test with KM12 colon, 16.7%.

With `Nc1nc(-c2cccc([N+](=O)[O-])c2)c(N=Nc2cccc([N+](=O)[O-])c2)s1`, the growth in the test on SR leukemia was 67.5%; in the test on RPMI-8226 leukemia it was 34.3%; in the test on OVCAR-8 ovarian, 19.9%; in the test on OVCAR-5 ovarian it was 53.4%; with OVCAR-4 ovarian it was -15.2% (active); in the test with SK-OV-3 ovarian, -78% (active). In addition, the growth is 27.6% with IGROV1 ovarian; 37.6% with HS 578T breast; 18.6% in the test on NCI/ADR-RES ovarian; 31% in the test with T-47D breast; -41.4% (active) with BT-549 breast; 36.2% in the test on MDA-MB-435 melanoma. Further, the growth in the test on SW-620 colon was 18.5%; in the test on MCF7 breast, 13.1%; with HCT-116 colon it was -44.1% (active); in the test with HCC-2998 colon, 59.8%; with KM12 colon it was 48.2%.

For `Nc1nc(-c2cccc([N+](=O)[O-])c2)c(N=Nc2ccc(Br)cc2)s1`, the growth in the test on SR leukemia was 50.7%; in the test on RPMI-8226 leukemia, 15%; with OVCAR-8 ovarian, -28.7% (active); in the test on OVCAR-5 ovarian, -12.1% (active); in the test with OVCAR-4 ovarian it was -33.2% (active); with SK-OV-3 ovarian, -83.7% (active). Further, the growth in the test on IGROV1 ovarian was -13.3% (active); in the test on HS 578T breast, 0.349% (active); in the test with NCI/ADR-RES ovarian, -21.7% (active); in the test with T-47D breast, -26.9% (active); in the test with BT-549 breast, -29.6% (active); in the test with MDA-MB-435 melanoma it was 0.572% (active). In addition, the growth was -34.5% (active) in the test on SW-620 colon; 7.63% (active) in the test with MCF7 breast; -76.6% (active) in the test on HCT-116 colon; -31.6% (active) in the test on HCC-2998 colon; 15.4% in the test on KM12 colon.

As to `Cc1cc2ncc(-c3cc4ccccc4c(N4CCN(C)CC4)n3)nc2cc1C`, the growth is -39.9% (active) with SR leukemia; -12.2% (active) in the test on RPMI-8226 leukemia; 67.9% in the test on OVCAR-8 ovarian; 31.9% in the test on OVCAR-5 ovarian; 37.6% with OVCAR-4 ovarian; 87.5% in the test on SK-OV-3 ovarian. Besides, the growth in the test with IGROV1 ovarian is 42.3%; in the test on HS 578T breast it was 61.9%; in the test with NCI/ADR-RES ovarian it was 40.2%; in the test on T-47D breast, -54% (active); in the test on BT-549 breast, 85.9%; in the test with MDA-MB-435 melanoma it was -87.8% (active). Moreover, the growth with SW-620 colon is 1.46% (active); in the test on MCF7 breast, -65% (active); in the test on HCT-116 colon, -85.7% (active); in the test with HCC-2998 colon, -84.2% (active); in the test on KM12 colon, -3.53% (active).

In the case of `CC(C)(C)CC(C)(C)n1nnnc1C(Nc1nccs1)c1cc2cccc3ccc4cccc1c4c32` (stereo unspecified), the growth in the test on SR leukemia was 96.6%; with RPMI-8226 leukemia it was 104%; with OVCAR-8 ovarian, 100%; in the test on OVCAR-5 ovarian it was 84.6%; in the test with OVCAR-4 ovarian it was 99.7%; with SK-OV-3 ovarian it was 103%. Further, the growth in the test with IGROV1 ovarian is 93.5%; with HS 578T breast it was 93.8%; in the test on NCI/ADR-RES ovarian, 98%; in the test with T-47D breast, 75.4%; with BT-549 breast, 91.6%; with MDA-MB-435 melanoma, 102%. Besides, the growth in the test with SW-620 colon was 101%; with MCF7 breast, 75.3%; in the test on HCT-116 colon it was 97.7%; in the test on HCC-2998 colon, 103%; in the test with KM12 colon, 99.5%.

For the compound `COC(=O)c1[nH]nc2c1C1(C(=O)c3cccc4cccc1c34)C(C#N)=C(N)O2` (stereo unspecified), the growth is 115% in the test on SR leukemia; 104% with RPMI-8226 leukemia; 92% in the test on OVCAR-8 ovarian; 101% with OVCAR-5 ovarian; 97.5% with OVCAR-4 ovarian; 85.3% in the test with SK-OV-3 ovarian. In addition, the growth was 95.5% in the test on IGROV1 ovarian; 86.8% with HS 578T breast; 106% with NCI/ADR-RES ovarian; 104% in the test with T-47D breast; 124% in the test with BT-549 breast; 106% in the test on MDA-MB-435 melanoma. The growth is 100% in the test on SW-620 colon; 84.3% in the test with MCF7 breast; 101% in the test on HCT-116 colon; 106% in the test on HCC-2998 colon; 97.8% in the test on KM12 colon.

With `CNC(=O)c1cc(Oc2ccc3nc(NC(=O)c4cccc(OC(F)(F)F)c4)sc3c2)ccn1`, the growth in the test on SR leukemia was 58.3%; in the test with RPMI-8226 leukemia, 71.7%; in the test on OVCAR-8 ovarian it was 81.7%; with OVCAR-5 ovarian it was 95.3%; in the test with OVCAR-4 ovarian, 56.5%; in the test with SK-OV-3 ovarian, 88.4%. Further, the growth with IGROV1 ovarian was 90.3%; with HS 578T breast it was 69.6%; in the test on NCI/ADR-RES ovarian, 67.3%; in the test with T-47D breast, 63.1%; in the test on BT-549 breast, 137%; with MDA-MB-435 melanoma, 79%. Besides, the growth is 103% in the test on SW-620 colon; 77.6% in the test with MCF7 breast; 75.5% in the test with HCT-116 colon; 108% in the test with HCC-2998 colon; 85.6% with KM12 colon.

Values taken from PubChem BioAssay (NCI).
